Measured values published in PubChem BioAssay (EPA / NIEHS).
Results filed as inconclusive are left out. Calls of active or inactive are those of the source. How the source made its calls: active means hit-call score of the fitted dose curve at least 0.9, where 1 is the maximum; inconclusive means response in the unintended direction; inactive means score below 0.9.

Target: chimpanzee Androgen Receptor (AR), AR (gene 747460) (UniProt O97775)
Assay: NVS_NR_cAR: NovaScreen (NVS) Nuclear Receptor Binding Assay for chimpanzee Androgen Receptor (AR) (AID 2283346);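 further: a loss of bound radioligand signal versus DMSO counts as binding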
In short: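 Radioligand binding to chimpanzee AR expressed in Sf9/Sf21 cells, cell-free, measured 72 h after dosing by lysate-based scintillation counting. Loss of signal vs DMSO; initial duplicate screen at 25 uM, actives retested in concentration series.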

Chain of chimpanzee Androgen Receptor (AR), AR (gene 747460) (O97775 whole entry, looked up): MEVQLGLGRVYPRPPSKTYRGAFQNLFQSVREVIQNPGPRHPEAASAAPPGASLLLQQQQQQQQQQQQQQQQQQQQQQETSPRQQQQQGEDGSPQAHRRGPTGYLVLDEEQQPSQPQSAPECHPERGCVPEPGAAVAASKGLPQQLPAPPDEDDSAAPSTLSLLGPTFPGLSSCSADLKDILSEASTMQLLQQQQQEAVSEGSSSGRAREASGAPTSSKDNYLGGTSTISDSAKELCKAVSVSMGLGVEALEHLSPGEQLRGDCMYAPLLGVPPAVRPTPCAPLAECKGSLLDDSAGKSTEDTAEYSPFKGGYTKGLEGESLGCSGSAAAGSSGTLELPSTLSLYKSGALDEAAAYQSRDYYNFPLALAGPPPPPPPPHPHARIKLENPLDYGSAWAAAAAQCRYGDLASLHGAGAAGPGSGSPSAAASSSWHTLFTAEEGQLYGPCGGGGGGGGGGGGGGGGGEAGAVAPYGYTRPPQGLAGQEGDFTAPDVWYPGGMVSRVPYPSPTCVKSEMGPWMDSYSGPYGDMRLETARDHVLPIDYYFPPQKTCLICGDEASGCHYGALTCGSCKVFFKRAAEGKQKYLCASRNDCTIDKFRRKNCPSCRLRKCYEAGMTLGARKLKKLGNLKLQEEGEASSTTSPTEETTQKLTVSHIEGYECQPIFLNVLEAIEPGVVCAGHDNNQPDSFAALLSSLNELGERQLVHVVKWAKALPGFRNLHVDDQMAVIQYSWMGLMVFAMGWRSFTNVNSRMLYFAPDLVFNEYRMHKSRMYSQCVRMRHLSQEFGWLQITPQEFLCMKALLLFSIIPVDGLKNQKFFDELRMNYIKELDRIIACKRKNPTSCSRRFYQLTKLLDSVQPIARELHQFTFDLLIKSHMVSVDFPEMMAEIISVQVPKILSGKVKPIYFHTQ

outcome, inactive:
O=CCc1ccccc1
CCc1cc(C(C)(C)C)c(O)c(C(C)(C)C)c1
C=C(C)[C@H]1CC=C(C)C(=O)C1
CN1CCOCC1
Nc1ccccc1[N+](=O)[O-]
Nc1ccc(N)c2c1C(=O)c1ccccc1C2=O
CCOC(=O)c1ccc(N)cc1

AC50, active:
BrCc1cccc(Oc2ccccc2)c1 25 µM
C=C1CC[C@H](O)C/C1=C/C=C1\CCC[C@]2(C)[C@@H]([C@H](C)/C=C/[C@H](C)C(C)C)CC[C@@H]12 28.4 µM
Oc1ccc2cc(SSc3ccc4cc(O)ccc4c3)ccc2c1 31.9 µM
OCc1cccc(Oc2ccccc2)c1 25 µM
O=C(Nc1ccc2c(O)c(N=Nc3ccc(N=Nc4ccc(S(=O)(=O)O)cc4)cc3)c(S(=O)(=O)O)cc2c1)c1ccccc1 40.6 µM
CCCCCCCCC=CCCCCCCCC1=NCCN1CCO 35.8 µM
